Consider 39 sequences from the supplement of paper PMC6555819.

The first assay concerns LXRa:RXRa (NR concentration 270 nM, RXRa partner concentration 90 nM). In words: PBM binding z-score (relative to random genomic background probes); higher = stronger binding; sequences stand for … in GC…GCGATTGACAGCGTAGAATGAAGG
The method, boiled down: (§1)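 Ligand-free nuclear receptor dimers were bound for 1 h to custom Agilent 4×180K protein-binding microarrays. Detection used antibodies against each partner (one per run). Binding z-scores rest on regression-normalized fluorescence, with random background probes as the reference.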
Sequence ATATGTAGGTTAGGATCATTCAGAAAGTAGGGAA had a PBM binding z-score of 0.786.

As for CGAGCTAGGTCACCAGGACAGTGAAGAGGTTGGA, the PBM binding z-score was found to be 2.28.

Regarding CCAGAAAGGTGAAAGGTAACTCAGTCTGGTACGC, the PBM binding z-score was found to be 2.14.

For the sequence CGTCAAAGTTCAACTAAGGTAACGTATAGCACGC, the PBM binding z-score stood at 6.07.

CGCACTAGGTCAAAGGACAGTGAAAGGCGACGTA showed a PBM binding z-score of 2.88.

As for CGAACTAGGTTACCAGGACAGTGAAGAGGTTGGA, the PBM binding z-score was -0.0635.

Turning to ATATGTAGGTTAGGGTCGTTCAGAAAGTAGGGAA, the PBM binding z-score amounted to 2.54.

For CGAACTAGGTCAAAGGACAGTGACAGGCGACGTA, the PBM binding z-score was 2.82.

CGTCCAAGGGCAGCAGGTCAGTGAAAGCGACGTG: the PBM binding z-score is -0.0372.

Sequence CGAACTAGGTCACCAGGACACTGAAGAGGTTGGA gave a PBM binding z-score of 2.61.

Regarding GCTTACGGGTCAAAGGTTACAGCATGAATAGAAT, the PBM binding z-score is 5.9.

TTACCAAGGTGAAAGGTCGTTGAAGCACGCCTTG displayed a PBM binding z-score of 3.41.

For CGAACTAGGTCAAAGGACAATGAAAGGCGACGTA, the PBM binding z-score came to 2.65.

As to GCTTACGGGTCAAAGGTTATAGTATGAATAGAAT, the PBM binding z-score came out at 5.83.

With CGTCCAAGGTCATAGGAGGTCACTGAAGACAGAT, the PBM binding z-score was determined as 7.6.

In turn, ATCGAAAGGTCGACGAGGTGAGTATGCACCGTTT registered a PBM binding z-score of 3.13.

In the case of CGAACTAGGTCTCCAGGACAGTGAAGAGGTTGGA, the PBM binding z-score was -0.769.

In the next assay the test system is LXRa homodimer (NR concentration 270 nM). Described as above. The gist of the method:
as §1
In turn, CCCCGGAGGACAGAAGGTCAGAGCTGTCCGCTTT showed a PBM binding z-score of 0.417.

The sequence CCTACGGGGCCAAAGGTCATTGATTCCAATGCTC registered a PBM binding z-score of 4.4.

TAGCCTAGCTCATTCAGGGGCCAGTATAGAAAGC displayed a PBM binding z-score of -1.16.

With TAGCCTAGGTCATTGGGCTAGTATAGTACGCATC, the PBM binding z-score stood at 0.404.

Sequence ATATGTAGGTTAGGGTCATTCCGAAAGTAGGGAA had a PBM binding z-score of 1.27.

Sequence GACACAGGGTCAGCTAGAGGCCAGAGTATGGAAA had a PBM binding z-score of -0.521.

In turn, CGAACTAGGCCACCAGGACAGTGAAGAGGTTGGA returned a PBM binding z-score of -0.662.

On to CCGTACGGGTCAAGGTTATAGCACGGGTGGTACG, for which the PBM binding z-score is -0.221.

In turn, CCTACAGGGCCAAAGGTCATTGATTCCAATGCTC registered a PBM binding z-score of 4.04.

For the sequence CCTACTGGGCCATCAGGTGATTGATATCAACGTT, the PBM binding z-score is -0.341.

With ATCGAATGGTCGAAGGTGAGTATACCCACCCGAA, the PBM binding z-score was -0.451.

The sequence CCTAGTTGGTCAGGAGGTCACAAACCGGATATGA yielded a PBM binding z-score of 1.66.

ATACGTAGGTTACATCCGGGTCATTCAGGCTATG had a PBM binding z-score of 1.12.

CCTTACGGGTCACTGACAGGTCATAGCATTTGGA yielded a PBM binding z-score of 2.3.

CCTAGTTGGTCAGGAGGCCACACACCGGATATGA returned a PBM binding z-score of 0.335.

The sequence CGAACTAGGTCACCTGGACAGTGAAGAGGTTGGA registered a PBM binding z-score of 0.0453.

Regarding CGAACTAGGTCACCATGACAGTGAAGAGGTTGGA, the PBM binding z-score was -0.254.

Consider CCTACTGGGCCAAAAATGTCATTGATGCCGATAA, for which the PBM binding z-score was -0.332.

In turn, CGCACTAGGTCACCAGGACAGTGAAGAGGTTGGA had a PBM binding z-score of 0.256.

Take CGAACTATGTCACCAGGACAGTGAAGAGGTTGGA: the PBM binding z-score was -0.0452.

ATACCAAGGTTATCGTGAGGTCGTTGATACTAAC showed a PBM binding z-score of 2.28.

With CCTACTGGGCGACGAAAGGTCATTGATTCAGTGA, the PBM binding z-score stood at 4.32.

On to ATATGTAGGTTAGGATCATTCAGAAAGTAGGGAA, for which the PBM binding z-score was found to be 0.139.

Sequence CGAGCTAGGTCACCAGGACAGTGAAGAGGTTGGA had a PBM binding z-score of -0.245.

The sequence CCAGAAAGGTGAAAGGTAACTCAGTCTGGTACGC yielded a PBM binding z-score of -0.21.

Sequence CGTCAAAGTTCAACTAAGGTAACGTATAGCACGC yielded a PBM binding z-score of 4.63.

In turn, CGCACTAGGTCAAAGGACAGTGAAAGGCGACGTA displayed a PBM binding z-score of 0.082.

For CGAACTAGGTTACCAGGACAGTGAAGAGGTTGGA, the PBM binding z-score is -0.296.

ATATGTAGGTTAGGGTCGTTCAGAAAGTAGGGAA: the PBM binding z-score turned out to be 0.724.

For the sequence CGAACTAGGTCAAAGGACAGTGACAGGCGACGTA, the PBM binding z-score amounted to 0.19.

The sequence CGTCCAAGGGCAGCAGGTCAGTGAAAGCGACGTG displayed a PBM binding z-score of -0.847.

Sequence CGAACTAGGTCACCAGGACACTGAAGAGGTTGGA registered a PBM binding z-score of 0.155.

The sequence GCTTACGGGTCAAAGGTTACAGCATGAATAGAAT had a PBM binding z-score of 0.488.

TTACCAAGGTGAAAGGTCGTTGAAGCACGCCTTG came in with a PBM binding z-score of 0.16.

Take CGAACTAGGTCAAAGGACAATGAAAGGCGACGTA: the PBM binding z-score amounted to 0.155.

GCTTACGGGTCAAAGGTTATAGTATGAATAGAAT displayed a PBM binding z-score of 0.73.

The sequence CGTCCAAGGTCATAGGAGGTCACTGAAGACAGAT returned a PBM binding z-score of 6.16.

ATCGAAAGGTCGACGAGGTGAGTATGCACCGTTT displayed a PBM binding z-score of -0.377.

In the case of CGAACTAGGTCTCCAGGACAGTGAAGAGGTTGGA, the PBM binding z-score is -0.494.

The test system of the next assay is LXRb:RXRa (NR concentration 270 nM, RXRa partner concentration 90 nM). The description is as above. The gist of the method: as §1
Consider CCCCGGAGGACAGAAGGTCAGAGCTGTCCGCTTT, for which the PBM binding z-score came out at 1.09.

Sequence CCTACGGGGCCAAAGGTCATTGATTCCAATGCTC displayed a PBM binding z-score of 5.16.

In turn, TAGCCTAGCTCATTCAGGGGCCAGTATAGAAAGC showed a PBM binding z-score of -0.368.

Consider TAGCCTAGGTCATTGGGCTAGTATAGTACGCATC, for which the PBM binding z-score came out at 1.81.

For the sequence ATATGTAGGTTAGGGTCATTCCGAAAGTAGGGAA, the PBM binding z-score came to 4.26.

Sequence GACACAGGGTCAGCTAGAGGCCAGAGTATGGAAA registered a PBM binding z-score of 2.32.

With CGAACTAGGCCACCAGGACAGTGAAGAGGTTGGA, the PBM binding z-score was -0.868.

Turning to CCGTACGGGTCAAGGTTATAGCACGGGTGGTACG, the PBM binding z-score was found to be 3.11.

The sequence CCTACAGGGCCAAAGGTCATTGATTCCAATGCTC showed a PBM binding z-score of 4.71.

On to CCTACTGGGCCATCAGGTGATTGATATCAACGTT, for which the PBM binding z-score was -0.438.

Regarding ATCGAATGGTCGAAGGTGAGTATACCCACCCGAA, the PBM binding z-score is -0.362.

Turning to CCTAGTTGGTCAGGAGGTCACAAACCGGATATGA, the PBM binding z-score was 3.16.

With ATACGTAGGTTACATCCGGGTCATTCAGGCTATG, the PBM binding z-score came to 2.83.

As to CCTTACGGGTCACTGACAGGTCATAGCATTTGGA, the PBM binding z-score worked out at 4.51.

Turning to CCTAGTTGGTCAGGAGGCCACACACCGGATATGA, the PBM binding z-score is 0.191.

For the sequence CGAACTAGGTCACCTGGACAGTGAAGAGGTTGGA, the PBM binding z-score is 1.79.

Turning to CGAACTAGGTCACCATGACAGTGAAGAGGTTGGA, the PBM binding z-score turned out to be 1.49.

Turning to CCTACTGGGCCAAAAATGTCATTGATGCCGATAA, the PBM binding z-score was -0.343.

On to CGCACTAGGTCACCAGGACAGTGAAGAGGTTGGA, for which the PBM binding z-score was determined as 1.9.

With CGAACTATGTCACCAGGACAGTGAAGAGGTTGGA, the PBM binding z-score was -0.257.

ATACCAAGGTTATCGTGAGGTCGTTGATACTAAC had a PBM binding z-score of 2.93.

With CCTACTGGGCGACGAAAGGTCATTGATTCAGTGA, the PBM binding z-score was 3.94.

In turn, ATATGTAGGTTAGGATCATTCAGAAAGTAGGGAA showed a PBM binding z-score of 0.95.

CGAGCTAGGTCACCAGGACAGTGAAGAGGTTGGA gave a PBM binding z-score of 1.56.

Sequence CCAGAAAGGTGAAAGGTAACTCAGTCTGGTACGC returned a PBM binding z-score of 2.12.

Consider CGTCAAAGTTCAACTAAGGTAACGTATAGCACGC, for which the PBM binding z-score was found to be 4.52.

Take CGCACTAGGTCAAAGGACAGTGAAAGGCGACGTA: the PBM binding z-score came out at 1.83.

As to CGAACTAGGTTACCAGGACAGTGAAGAGGTTGGA, the PBM binding z-score is -0.238.

ATATGTAGGTTAGGGTCGTTCAGAAAGTAGGGAA displayed a PBM binding z-score of 3.09.

Sequence CGAACTAGGTCAAAGGACAGTGACAGGCGACGTA returned a PBM binding z-score of 1.88.

Sequence CGTCCAAGGGCAGCAGGTCAGTGAAAGCGACGTG came in with a PBM binding z-score of -0.105.

Regarding CGAACTAGGTCACCAGGACACTGAAGAGGTTGGA, the PBM binding z-score is 1.95.

For GCTTACGGGTCAAAGGTTACAGCATGAATAGAAT, the PBM binding z-score was found to be 6.05.

TTACCAAGGTGAAAGGTCGTTGAAGCACGCCTTG came in with a PBM binding z-score of 2.97.

Sequence CGAACTAGGTCAAAGGACAATGAAAGGCGACGTA returned a PBM binding z-score of 1.92.

The sequence GCTTACGGGTCAAAGGTTATAGTATGAATAGAAT displayed a PBM binding z-score of 5.84.

On to CGTCCAAGGTCATAGGAGGTCACTGAAGACAGAT, for which the PBM binding z-score came to 6.62.

For the sequence ATCGAAAGGTCGACGAGGTGAGTATGCACCGTTT, the PBM binding z-score was determined as 2.5.

The sequence CGAACTAGGTCTCCAGGACAGTGAAGAGGTTGGA had a PBM binding z-score of -0.832.
